Our source for the growth inhibition values is PubChem BioAssay (NCI).

Assay [1] in a line: NCI Yeast Anticancer Drug Screen. Data for the rad50 strain (AID 155).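 Further: 0% = growth of vehicle-only cultures of the same strain.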 The note with it: S. cerevisiae rad50 strain growth inhibition, stronger effect = higher value. Put shortly:
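Relative growth inhibition (compound vs vehicle) was measured in yeast with a defined repair-gene alteration.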

A short description of assay [2]: NCI Yeast Anticancer Drug Screen. Data for the mec2-1 strain (AID 157). The following applies: S. cerevisiae mec2-1 strain, stronger effect = higher value. A digest of the protocol:
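Each compound was tested on mec2-1 yeast, a strain altered in DNA damage repair or cell cycle control. Growth inhibition is reported relative to vehicle.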

A short description of assay [3]: NCI Yeast Anticancer Drug Screen. Data for the sgs1 mgt1 strain (AID 161).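 Further: 0% = growth of cultures given vehicle only.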 The note with it: S. cerevisiae sgs1 mgt1 strain, stronger effect = higher value. A digest of the protocol:
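Genetically altered yeast, compound exposure, growth inhibition relative to vehicle.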

Assay [4] is described as follows: NCI Yeast Anticancer Drug Screen. Data for the cln2 rad14 strain (AID 165).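 Further: 0% = growth equal to vehicle treated cultures.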 The note with it: S. cerevisiae cln2 rad14 strain, stronger effect = higher value. A digest of the protocol:
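Test compounds were added to cln2 rad14 yeast cultures; inhibition of growth was then determined by comparison with vehicle treatment.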

The nature of assay [5]: NCI Yeast Anticancer Drug Screen. Data for the bub3 strain (AID 167). The following applies: S. cerevisiae bub3 mutant strain, stronger effect = higher value. Put shortly:
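Screening used yeast with an engineered genetic alteration affecting cell cycle control. Compound-exposed cultures were compared with vehicle cultures, and reduced growth was taken as inhibition.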

Assay [6] in a line: NCI Yeast Anticancer Drug Screen. Data for the mlh1 rad18 strain (AID 175). The note with it: S. cerevisiae mlh1 rad18 strain growth inhibition, stronger effect = higher value. Put shortly:
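Inhibition values reflect reduced growth of mutant yeast versus vehicle-treated controls following compound exposure; the mutations affect DNA damage repair.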

The mark [7] stands for this setting: at 5.0 µM (retest, dose inferred, filed as 0.5).
[8] abbreviates: at 50.0 µM (retest, dose inferred, filed as 5.0).

About 79,000 compounds went through this panel and 15% of them were active in at least one assay; those are over-represented in the sample as a whole. Values without a mark were called inactive. Activity calls are given as the source filed them. No stated cut-off is given here; in the data, active means growth inhibition above about 70%; inactive means the rest.

On to `Cn1cnc([N+](=O)[O-])c1Sc1nc2ccccc2s1`, for which the growth inhibition in assay [1] (setting [7]) was 57%; in assay [1] (setting [8]), 96% (active); in assay [1] (at 50.0 µM), 91.3% (active); in assay [2] (setting [7]) it was 38%; in assay [2] (setting [8]), 98% (active); in assay [2] (at 50.0 µM), 92.3% (active). Also, the growth inhibition in assay [3] (setting [7]) is 51%; in assay [3] (setting [8]), 97% (active); in assay [3] (at 50.0 µM) it was 92.1% (active); in assay [4] (setting [7]), 35%; in assay [4] (setting [8]), 74% (active); in assay [4] (at 50.0 µM), 90.7% (active). Moreover, the growth inhibition was 45% in assay [5] (setting [7]); 97% (active) in assay [5] (setting [8]); 91.4% (active) in assay [5] (at 50.0 µM); 64% in assay [6] (setting [7]); 98% (active) in assay [6] (setting [8]); 90% (active) in assay [6] (at 50.0 µM).

Take `O=C(/C=C/C(=O)N1CCCC1)N1CCCC1`: the growth inhibition in assay [1] (setting [7]) was 6%; in assay [1] (setting [8]) it was 10%; in assay [1] (at 50.0 µM) it was 1.15%; in assay [2] (setting [7]) it was 3%; in assay [2] (setting [8]), 1%; in assay [2] (at 50.0 µM), 0.65%. The growth inhibition is 4% in assay [3] (setting [7]); 3% in assay [3] (setting [8]); 14.8% in assay [3] (at 50.0 µM); -4% in assay [4] (setting [7]); -11% in assay [4] (setting [8]); -1.35% in assay [4] (at 50.0 µM). In addition, the growth inhibition in assay [5] (setting [7]) was 2%; in assay [5] (setting [8]) it was 6%; in assay [5] (at 50.0 µM), 2.55%; in assay [6] (setting [7]) it was -2%; in assay [6] (setting [8]) it was -2%; in assay [6] (at 50.0 µM), 37.4%.

Take `O=C1C(Cl)=C(c2ccccc2)C1Cl` (stereo not given): the growth inhibition in assay [1] (setting [7]) was 97% (active); in assay [1] (setting [8]), 100% (active); in assay [1] (at 50.0 µM), 99.2% (active); in assay [2] (setting [7]), 98% (active); in assay [2] (setting [8]), 99% (active); in assay [2] (at 50.0 µM), 99.5% (active). Moreover, the growth inhibition in assay [3] (setting [7]) is 99% (active); in assay [3] (setting [8]), 100% (active); in assay [3] (at 50.0 µM), 99.7% (active); in assay [4] (setting [7]), 98% (active); in assay [4] (setting [8]), 99% (active); in assay [4] (at 50.0 µM) it was 99.5% (active). For the same compound, the growth inhibition in assay [5] (setting [7]) is 96% (active); in assay [5] (setting [8]), 99% (active); in assay [5] (at 50.0 µM), 99.5% (active); in assay [6] (setting [7]) it was 99% (active); in assay [6] (setting [8]), 99% (active); in assay [6] (at 50.0 µM), 99.2% (active).

Consider `CCCCCCCCCCOC(=O)c1cccnc1`, for which the growth inhibition in assay [1] (setting [7]) is 5%; in assay [1] (setting [8]) it was 86% (active); in assay [1] (at 50.0 µM), -5.45%; in assay [2] (setting [7]), 0%; in assay [2] (setting [8]), 52%; in assay [2] (at 50.0 µM) it was 39.3%. The growth inhibition in assay [3] (setting [7]) is 7%; in assay [3] (setting [8]) it was 74% (active); in assay [3] (at 50.0 µM), 30.6%; in assay [4] (setting [7]), 3%; in assay [4] (setting [8]) it was 34%; in assay [4] (at 50.0 µM) it was -1.4%. The growth inhibition in assay [5] (setting [7]) is 8%; in assay [5] (setting [8]), 91% (active); in assay [5] (at 50.0 µM), 78.2% (active); in assay [6] (setting [7]) it was 9%; in assay [6] (setting [8]), 87% (active); in assay [6] (at 50.0 µM), 80.5% (active).

For `O=C1CN=C(c2ccccc2)N(c2ccccc2)N1`, the growth inhibition in assay [1] (setting [7]) is -1%; in assay [1] (setting [8]) it was 96% (active); in assay [1] (at 50.0 µM), 94% (active); in assay [2] (setting [7]) it was -6%; in assay [2] (setting [8]), 97% (active); in assay [2] (at 50.0 µM), 96.5% (active). The growth inhibition in assay [3] (setting [7]) was -15%; in assay [3] (setting [8]), 96% (active); in assay [3] (at 50.0 µM) it was 94.5% (active); in assay [4] (setting [7]) it was 2%; in assay [4] (setting [8]), 93% (active); in assay [4] (at 50.0 µM) it was 85% (active). The growth inhibition in assay [5] (setting [7]) was 8%; in assay [5] (setting [8]), 97% (active); in assay [5] (at 50.0 µM), 94.7% (active); in assay [6] (setting [7]), -1%; in assay [6] (setting [8]), 94% (active); in assay [6] (at 50.0 µM), 94.4% (active).

Turning to `CCOC(=O)Cc1nc2ccccc2s1`, the growth inhibition in assay [1] (setting [7]) is 3%; in assay [1] (setting [8]), 100% (active); in assay [1] (at 50.0 µM), 99.2% (active); in assay [2] (setting [7]) it was 2%; in assay [2] (setting [8]), 100% (active); in assay [2] (at 50.0 µM), 99.6% (active). Besides, the growth inhibition in assay [3] (setting [7]) is 6%; in assay [3] (setting [8]) it was 99% (active); in assay [3] (at 50.0 µM), 99.5% (active); in assay [4] (setting [7]), 6%; in assay [4] (setting [8]), 98% (active); in assay [4] (at 50.0 µM) it was 99.2% (active). The growth inhibition was 9% in assay [5] (setting [7]); 99% (active) in assay [5] (setting [8]); 98.8% (active) in assay [5] (at 50.0 µM); 2% in assay [6] (setting [7]); 99% (active) in assay [6] (setting [8]); 99.3% (active) in assay [6] (at 50.0 µM).

Take `O.O.O=Cc1cc(Br)cc(Br)c1O.O=Cc1cc(Br)cc(Br)c1O.[Co]`: the growth inhibition was 58% in assay [1] (setting [7]); 99% (active) in assay [1] (setting [8]); 99.2% (active) in assay [1] (at 50.0 µM); 25% in assay [2] (setting [7]); 99% (active) in assay [2] (setting [8]); 96.7% (active) in assay [2] (at 50.0 µM). The growth inhibition in assay [3] (setting [7]) was 37%; in assay [3] (setting [8]), 89% (active); in assay [3] (at 50.0 µM) it was 99% (active); in assay [4] (setting [7]) it was 15%; in assay [4] (setting [8]) it was 99% (active); in assay [4] (at 50.0 µM) it was 89.5% (active). Further, the growth inhibition in assay [5] (setting [7]) was 53%; in assay [5] (setting [8]) it was 99% (active); in assay [5] (at 50.0 µM) it was 90.5% (active); in assay [6] (setting [7]), 79% (active); in assay [6] (setting [8]), 99% (active); in assay [6] (at 50.0 µM) it was 99.2% (active).

For the compound `CC(=O)N(/C=C\c1sc2ccccc2[n+]1C)c1ccccc1`, the growth inhibition in assay [1] (setting [7]) was 38%; in assay [1] (setting [8]), 96% (active); in assay [1] (at 50.0 µM), 90.5% (active); in assay [2] (setting [7]), 27%; in assay [2] (setting [8]), 98% (active); in assay [2] (at 50.0 µM) it was 87.5% (active). Also, the growth inhibition was 61% in assay [3] (setting [7]); 89% (active) in assay [3] (setting [8]); 84% (active) in assay [3] (at 50.0 µM); 33% in assay [4] (setting [7]); 65% in assay [4] (setting [8]); 89.8% (active) in assay [4] (at 50.0 µM). Besides, the growth inhibition is 27% in assay [5] (setting [7]); 98% (active) in assay [5] (setting [8]); 91.3% (active) in assay [5] (at 50.0 µM); 54% in assay [6] (setting [7]); 97% (active) in assay [6] (setting [8]); 90.6% (active) in assay [6] (at 50.0 µM).

In the case of `C[C@H]1CC[C@@H]2[C@@H](C)[C@H]3[C@H](C[C@H]4[C@@H]5CC=C6C[C@@H](O)CC[C@]6(C)[C@H]5CC[C@]34C)N2C1`, the growth inhibition was 27% in assay [1] (setting [7]); 98% (active) in assay [1] (setting [8]); 58% in assay [1] (at 50.0 µM); 28% in assay [2] (setting [7]); 99% (active) in assay [2] (setting [8]); 93.5% (active) in assay [2] (at 50.0 µM). Besides, the growth inhibition in assay [3] (setting [7]) was 44%; in assay [3] (setting [8]) it was 99% (active); in assay [3] (at 50.0 µM), 93.2% (active); in assay [4] (setting [7]), 28%; in assay [4] (setting [8]), 98% (active); in assay [4] (at 50.0 µM) it was 91.2% (active). Further, the growth inhibition was 48% in assay [5] (setting [7]); 99% (active) in assay [5] (setting [8]); 93% (active) in assay [5] (at 50.0 µM); 56% in assay [6] (setting [7]); 98% (active) in assay [6] (setting [8]); 86.6% (active) in assay [6] (at 50.0 µM).

Consider `CC1=C(C2CO2)C(=O)C(C)=C(C2CO2)C1=O` (stereo not given), for which the growth inhibition is 68% in assay [1] (setting [7]); 100% (active) in assay [1] (setting [8]); 99.6% (active) in assay [1] (at 50.0 µM); 40% in assay [2] (setting [7]); 100% (active) in assay [2] (setting [8]); 99.5% (active) in assay [2] (at 50.0 µM). Moreover, the growth inhibition is 43% in assay [3] (setting [7]); 99% (active) in assay [3] (setting [8]); 99.5% (active) in assay [3] (at 50.0 µM); 59% in assay [4] (setting [7]); 99% (active) in assay [4] (setting [8]); 99.5% (active) in assay [4] (at 50.0 µM). For the same compound, the growth inhibition is 43% in assay [5] (setting [7]); 99% (active) in assay [5] (setting [8]); 98.2% (active) in assay [5] (at 50.0 µM); 60% in assay [6] (setting [7]); 99% (active) in assay [6] (setting [8]); 99.5% (active) in assay [6] (at 50.0 µM).
